The record followed here is PubChem BioAssay (Tox21).

A number with no mark means an inactive call. Records with an inconclusive call do not appear. Activity calls are given as the source filed them. Unless noted, calls follow the shape of the dose curve; as a rule, active = well fitted curve in the direction sought with a large enough effect in the repeat runs; inconclusive = weak or mixed curves; inactive = no such curve, though single readings can be large; an effect the other way counts as inactive or inconclusive.

Test [1] in a line: qHTS assay to identify small molecule agonists of the androgen receptor (AR) signaling pathway in the presence of an antagonist - cell viability counter screen (AID 1259379). Also: nearly all actives have a fitted effect of over 25% in size. Also: potency is read from the fitted curve at half-maximal effect. In outline:
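Viability counter screen: CellTiter-Fluor fluorescence, measured in the same wells as the luciferase read-out. MDA-kb2 cells, 3,000/well, with nilutamide at 3.0uM final and compounds at 15 concentrations, 16 hr at 37C, 0% CO2.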
(In general: In qHTS, concentration-response curves come from the screen itself.)

Test [2] in a line: qHTS assay to identify small molecule agonists of the estrogen receptor beta (ER-beta) signaling pathway - cell viability counter screen (AID 1259380). Also: nearly all actives have a fitted effect of over 30% in size. Also: potency is read from the fitted curve at half-maximal effect. In outline:
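Luminescence read-out (CellTiter-Glo, 30 min, room temp) taken in the same wells as the beta-lactamase reporter assay; ER-beta-UAS-bla HEK293T cells exposed to DMSO-dissolved compounds for 16 hr at 37C in 2% charcoal-stripped FBS medium.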

Test [3] addresses Androgen receptor (Homo sapiens) (UniProt P10275). The test is described as follows: qHTS assay to identify small molecule agonists of the androgen receptor (AR) signaling pathway in the presence of an antagonist (AID 1259381; calls by dose curve; also: nearly all actives have a fitted effect of over 15% in size). In short, it runs like this: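 Luciferase read-out (ONE-Glo, 30min room temperature) in MDA-kb2 MMTV-reporter cells; agonist mode run in presence of AR antagonist nilutamide, 3.0uM final. Compounds tested as 15-point series, 16hr exposure at 37C, 0% CO2.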

Test [4] is described as follows: qHTS assay to identify small molecule antagonists of the estrogen receptor beta (ER-beta) signaling pathway - cell viability counter screen (AID 1259382). Also: nearly all actives have a fitted effect of over 55% in size. Also: potency is read from the fitted curve at half-maximal effect. In short, it runs like this: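 Luminescent ATP read-out (CellTiter-Glo, 30 min, RT) taken in the same wells as the bla reporter assay. HEK293T ER-beta-UAS-bla cells in 2% charcoal-stripped FBS were exposed to compounds with 1nM E2 for 16 hr at 37C.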

Test [5] in a line: qHTS assay to identify small molecule agonists or antagonists of the thyroid stimulating hormone receptor (TSHR) signaling pathway - wild type cell line counter screen (AID 1259384; calls by dose curve). In short, it runs like this: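 Wild-type Hek293 cells, 800/well, 18 h at 37C, then compound with Ro20-1724 for 30 min RT. cAMP by HTRF (cAMP-d2/anti-cAMP cryptate), 1 h RT, fluorescence read. 15 concentrations, triplicates.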

Test [6] addresses Thyrotropin receptor (Homo sapiens) (UniProt P16473). The test is described as follows: qHTS assay to identify small molecule antagonists of the thyroid stimulating hormone receptor (TSHR) signaling pathway (AID 1259385; calls by dose curve; also: nearly all actives have a fitted effect of over 20% in size). In short, it runs like this: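 TSHR-HEK293 cells (800/well) plated 18 h, then compounds with Ro20-1724 and TSH at 1.5 ng/mL final, 30 min at room temperature. cAMP quantified by HTRF (cAMP-d2/anti-cAMP-cryptate, 1 h); 15 concentrations in triplicate.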

The nature of test [7]: qHTS assay to identify small molecule agonists of the estrogen receptor alpha (ER-alpha) signaling pathway in the presence of an antagonist - cell viability counter screen (AID 1259386).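 Also: series mostly up to about 92 µM; cells exposed to compounds for 22 h at 37 °C before the viability read; nearly all actives have a fitted effect of over 30% in size.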 In outline:
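Read-out: CellTiter-Fluor fluorescence after 1hr reagent incubation, measured in the same wells as the luciferase readout. VM7Luc4E2 cells were exposed to 15 compound concentrations with 10.0nM ICI-182,780 for 22hr at 37C.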

The target in test [8] is Progesterone receptor (Homo sapiens) (UniProt P06401). As to the kind of experiment: qHTS assay to identify small molecule agonists of the progesterone receptor (PR) signaling pathway (AID 1346784; calls by dose curve; also: nearly all actives have a fitted effect of over 30% in size). In short, it runs like this:
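The screen uses PR-UAS-bla HEK 293T cells in charcoal-stripped serum (2%). Compounds are applied for 16 hr at 37C after a 6 hr pre-incubation, and reporter activity is detected with a FRET beta-lactamase substrate after 2 hr at room temperature.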

The target is the same in test [9]. As to the kind of experiment: qHTS assay to identify small molecule antagonists of the progesterone receptor (PR) signaling pathway (AID 1346795; active = well fitted inhibition curve with a large enough effect in the signal ratio in the repeat runs, not every such curve was filed as active; the % refers to the signal ratio; also: potency is read from the fitted curve at half-maximal effect). In short, it runs like this: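 After 6 hr plating at 37C in 2% stripped-serum medium, PR-UAS-bla HEK293T cells got compounds, then 1 nM R5020. Sixteen hours later, LiveBLAzer substrate was applied for 2 hr at room temperature and fluorescence was recorded.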

Test [10] can be described thus: qHTS assay to identify small molecule antagonists of the progesterone receptor (PR) signaling pathway - cell viability counter screen (AID 1346798). Also: series mostly up to about 92 µM; nearly all actives have a fitted effect of over 50% in size. In short, it runs like this:
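Viability was determined by ATP-based luminescence (CellTiter-Glo) in PR-UAS-bla HEK293T cells cultured in 2% charcoal-stripped serum and incubated 16 hr with compounds under R5020 stimulation.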

Test [11] can be described thus: qHTS assay to identify small molecule agonists of the progesterone receptor (PR) signaling pathway - cell viability counter screen (AID 1346799; calls by dose curve; also: nearly all actives have a fitted effect of over 45% in size). In short, it runs like this:
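Viability was scored by ATP luminescence (CellTiter-Glo, 30 min, room temperature) in the same wells used for the reporter readout, after 16 hr compound exposure of PR-UAS-bla HEK293T cells.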

A short description of test [12]: qHTS assay to identify small molecule agonists of the TGF-beta/Smad signaling pathway - cell viability counter screen (AID 1346829). Also: top concentration of the series differs between compounds; nearly all actives have a fitted effect of over 45% in size. In short, it runs like this:
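Tox21 qHTS format: SBE-bla HEK 293T cells treated with DMSO-dissolved compounds for 5 hr; CellTiter-Glo luminescence after 30 min at room temperature.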

Test [13] is described as follows: qHTS assay to identify small molecule agonists of the TGF-beta/Smad signaling pathway (AID 1346859; active = well fitted activation curve with a large enough effect in the signal ratio in the repeat runs, not every such curve was filed as active; the % refers to the signal ratio; also: series mostly up to about 77 µM). In short, it runs like this:
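Dual-wavelength fluorescence (460/530 nm emission) quantified beta-lactamase expression under the Smad binding element in HEK 293T cells following 5 hr compound treatment at 37 C.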

In test [14] the target is Thyrotropin-releasing hormone receptor (Homo sapiens) (UniProt P34981). As to the kind of experiment: qHTS assay to identify small molecule antagonists of the thyrotropin-releasing hormone receptor (TRHR) signaling pathway (AID 1346877; active = well fitted inhibition curve with a large enough effect in the repeat runs, not every such curve was filed as active; also: series mostly up to about 51 µM). In short, it runs like this: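 HEK293/TRHR cells, 18 h, 37 °C; Ca2+ dye 2 h; cpd 5 min RT; TRH 1 nM final; fluorescence read 3 min, 1 s intervals; 15 concs, triplicate.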
Thyrotropin-releasing hormone receptor (Homo sapiens), sequence (P34981 whole entry, looked up): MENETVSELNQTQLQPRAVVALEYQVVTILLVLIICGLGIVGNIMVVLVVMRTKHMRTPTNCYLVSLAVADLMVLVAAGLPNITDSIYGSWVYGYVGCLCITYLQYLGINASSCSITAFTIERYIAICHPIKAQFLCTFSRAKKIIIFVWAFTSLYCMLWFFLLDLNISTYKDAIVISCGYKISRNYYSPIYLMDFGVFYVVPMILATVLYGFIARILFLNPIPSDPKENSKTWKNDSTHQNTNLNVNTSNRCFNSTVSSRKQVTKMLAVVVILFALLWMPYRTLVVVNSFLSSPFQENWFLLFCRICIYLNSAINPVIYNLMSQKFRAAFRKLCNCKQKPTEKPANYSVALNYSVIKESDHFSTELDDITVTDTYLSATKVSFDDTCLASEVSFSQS

The target is the same in test [15]. The test is described as follows: qHTS assay to identify small molecule agonists of the thyrotropin-releasing hormone receptor (TRHR) signaling pathway (AID 1346891; calls by dose curve;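 also: HEK293 cells expressing TRHR with calcium dye readout; series mostly up to about 58 µM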). In outline: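 Kinetic fluorescence (3 min, 1 s intervals) reported intracellular calcium after compound transfer onto TRHR-Hek293 cells pre-loaded with dye for 2 h at 37 °C.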
Test [16] is described as follows: Human pregnane X receptor (PXR) small molecule agonists, qHTS cell viability counter screen (AID 1346977). Also: nearly all actives have a fitted effect of over 50% in size. Also: potency is read from the fitted curve at half-maximal effect. In short, it runs like this: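 HepG2 cells stably carrying the PXR-Luc reporter are cultured with 5% charcoal-stripped FBS and treated with compounds for 24hr. CellTiter-Fluor is added at 23hr and fluorescence is read after 1hr.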
The target of test [17] is Estrogen receptor (Homo sapiens) (UniProt P03372). As to the kind of experiment: qHTS assay to identify small molecule agonists of the estrogen receptor alpha (ER-alpha) signaling pathway in the presence of an antagonist (AID 1259383; calls by dose curve; also: top concentration of the series differs between compounds; nearly all actives have a fitted effect of over 15% in size). In outline:
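Luciferase luminescence (ONE-Glo, 30min at room temperature) measured in VM7Luc4E2 cells after 22hr compound exposure at 15 concentrations, with 10.0nM ICI-182,780 final present; cells express endogenous ER-alpha and carry four EREs upstream of luciferase.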

Test [18] is described as follows: qHTS assay to identify small molecule antagonists of the TGF-beta/Smad signaling pathway - cell viability counter screen (AID 1346824). Also: nearly all actives have a fitted effect of over 50% in size. In short, it runs like this:
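SBE-bla HEK 293T cells, incubated overnight, then compound plus 0.25 ng/mL TGF-beta1 (stock added) for 5 hr at 37 C. Viability was read in the same wells by CellTiter-Glo luminescence after 30 min at room temperature.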

Thyrotropin receptor (Homo sapiens), sequence (P16473 whole entry, looked up): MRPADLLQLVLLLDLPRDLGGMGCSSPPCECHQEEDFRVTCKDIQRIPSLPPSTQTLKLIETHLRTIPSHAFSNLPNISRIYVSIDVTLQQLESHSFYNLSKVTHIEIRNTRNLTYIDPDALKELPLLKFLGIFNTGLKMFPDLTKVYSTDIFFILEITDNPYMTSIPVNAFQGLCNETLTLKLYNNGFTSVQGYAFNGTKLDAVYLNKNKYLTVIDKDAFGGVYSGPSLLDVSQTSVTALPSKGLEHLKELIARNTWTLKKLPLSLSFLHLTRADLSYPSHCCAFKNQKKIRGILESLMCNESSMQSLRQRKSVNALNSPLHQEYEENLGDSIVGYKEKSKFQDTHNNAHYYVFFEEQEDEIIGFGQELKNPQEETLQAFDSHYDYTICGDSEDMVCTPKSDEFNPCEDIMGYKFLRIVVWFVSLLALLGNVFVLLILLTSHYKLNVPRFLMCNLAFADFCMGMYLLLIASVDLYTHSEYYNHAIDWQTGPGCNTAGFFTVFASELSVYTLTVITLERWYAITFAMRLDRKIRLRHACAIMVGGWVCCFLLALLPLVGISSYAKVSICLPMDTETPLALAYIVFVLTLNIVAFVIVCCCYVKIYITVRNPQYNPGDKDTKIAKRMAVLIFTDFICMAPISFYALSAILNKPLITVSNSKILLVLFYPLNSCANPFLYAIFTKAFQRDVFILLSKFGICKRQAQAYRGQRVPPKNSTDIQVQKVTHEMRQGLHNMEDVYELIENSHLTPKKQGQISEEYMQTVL
Androgen receptor (Homo sapiens), sequence (P10275 whole entry, looked up): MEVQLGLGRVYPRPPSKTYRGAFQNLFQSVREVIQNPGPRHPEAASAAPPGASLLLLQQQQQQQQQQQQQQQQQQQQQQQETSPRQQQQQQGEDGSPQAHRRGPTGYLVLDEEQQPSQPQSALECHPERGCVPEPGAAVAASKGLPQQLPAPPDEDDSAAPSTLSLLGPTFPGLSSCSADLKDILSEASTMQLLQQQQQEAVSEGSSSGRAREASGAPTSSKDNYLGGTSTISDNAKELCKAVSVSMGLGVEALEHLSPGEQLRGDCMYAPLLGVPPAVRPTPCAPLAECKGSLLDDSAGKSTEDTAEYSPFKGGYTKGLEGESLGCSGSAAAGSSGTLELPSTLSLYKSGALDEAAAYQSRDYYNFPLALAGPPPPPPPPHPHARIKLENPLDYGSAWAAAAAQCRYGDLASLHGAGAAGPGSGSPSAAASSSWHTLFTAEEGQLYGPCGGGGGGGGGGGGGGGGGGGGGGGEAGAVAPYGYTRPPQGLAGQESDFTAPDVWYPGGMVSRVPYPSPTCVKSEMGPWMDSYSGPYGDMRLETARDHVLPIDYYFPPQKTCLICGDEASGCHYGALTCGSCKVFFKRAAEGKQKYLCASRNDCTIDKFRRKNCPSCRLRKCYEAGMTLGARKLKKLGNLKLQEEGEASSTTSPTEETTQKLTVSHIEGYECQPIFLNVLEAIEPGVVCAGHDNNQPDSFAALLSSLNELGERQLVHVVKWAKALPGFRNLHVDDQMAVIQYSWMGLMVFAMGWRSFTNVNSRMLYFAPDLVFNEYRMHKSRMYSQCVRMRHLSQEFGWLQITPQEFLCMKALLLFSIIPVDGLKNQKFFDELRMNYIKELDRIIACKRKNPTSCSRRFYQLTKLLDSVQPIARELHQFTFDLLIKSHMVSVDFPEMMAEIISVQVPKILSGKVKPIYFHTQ
Estrogen receptor (Homo sapiens), sequence (P03372 whole entry, looked up): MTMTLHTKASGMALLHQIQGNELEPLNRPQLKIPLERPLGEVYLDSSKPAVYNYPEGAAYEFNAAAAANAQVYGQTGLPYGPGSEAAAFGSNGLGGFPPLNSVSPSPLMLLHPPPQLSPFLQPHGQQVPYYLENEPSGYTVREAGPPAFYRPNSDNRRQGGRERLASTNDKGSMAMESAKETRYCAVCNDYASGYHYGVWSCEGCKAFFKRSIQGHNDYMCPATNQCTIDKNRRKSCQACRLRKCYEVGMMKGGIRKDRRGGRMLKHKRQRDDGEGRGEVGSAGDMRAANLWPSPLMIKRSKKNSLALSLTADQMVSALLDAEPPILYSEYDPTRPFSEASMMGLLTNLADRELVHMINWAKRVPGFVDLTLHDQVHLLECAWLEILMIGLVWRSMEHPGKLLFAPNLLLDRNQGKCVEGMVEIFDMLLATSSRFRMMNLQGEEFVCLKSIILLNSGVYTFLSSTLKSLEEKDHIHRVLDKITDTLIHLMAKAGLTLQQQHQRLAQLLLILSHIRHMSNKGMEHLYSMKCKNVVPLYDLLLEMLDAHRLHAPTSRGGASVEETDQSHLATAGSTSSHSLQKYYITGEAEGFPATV
Progesterone receptor (Homo sapiens), sequence (P06401 whole entry, looked up): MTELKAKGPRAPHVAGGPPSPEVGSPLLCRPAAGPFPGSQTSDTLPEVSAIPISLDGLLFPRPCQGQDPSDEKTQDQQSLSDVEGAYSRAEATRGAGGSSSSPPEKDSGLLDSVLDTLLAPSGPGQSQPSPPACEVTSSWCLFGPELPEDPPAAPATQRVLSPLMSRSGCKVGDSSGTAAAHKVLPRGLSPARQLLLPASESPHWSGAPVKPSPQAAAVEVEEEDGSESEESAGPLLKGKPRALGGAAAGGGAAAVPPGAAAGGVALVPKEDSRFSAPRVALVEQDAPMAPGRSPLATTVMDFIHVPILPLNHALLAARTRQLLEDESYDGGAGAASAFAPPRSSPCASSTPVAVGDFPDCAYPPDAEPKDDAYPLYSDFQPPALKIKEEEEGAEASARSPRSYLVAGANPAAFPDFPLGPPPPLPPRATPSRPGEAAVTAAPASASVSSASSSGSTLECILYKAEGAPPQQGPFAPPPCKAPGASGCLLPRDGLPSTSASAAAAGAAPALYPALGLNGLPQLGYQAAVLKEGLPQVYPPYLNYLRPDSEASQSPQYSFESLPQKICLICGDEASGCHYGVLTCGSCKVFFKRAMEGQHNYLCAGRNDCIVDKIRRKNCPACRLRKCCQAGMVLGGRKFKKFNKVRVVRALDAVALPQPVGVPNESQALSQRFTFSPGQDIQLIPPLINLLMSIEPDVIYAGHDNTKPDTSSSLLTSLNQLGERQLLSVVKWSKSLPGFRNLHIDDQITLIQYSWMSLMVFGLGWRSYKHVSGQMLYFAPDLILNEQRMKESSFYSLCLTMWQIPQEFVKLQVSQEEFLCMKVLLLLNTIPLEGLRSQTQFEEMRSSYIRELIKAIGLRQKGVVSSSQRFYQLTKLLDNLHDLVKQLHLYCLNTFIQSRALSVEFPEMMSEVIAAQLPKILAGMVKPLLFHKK

As to `CCC1CCCCC1`, the Potency result in [1], in [2], in test [3], in test [4], in test [6] and in [7] was “inactive” throughout. In addition, the Potency entry in [9], in test [10], in test [11], in [12], in test [13] and in test [14] was “inactive” throughout. In addition, the Potency result in test [15] and in test [16] was “inactive” in each case. Besides, the outcome in test [5] and in [8] was inactive.

`O=C(O)c1cccc(Cl)n1`: the Potency entry in [1], in [2], in [3], in test [4], in test [17] and in [6] was “inactive” throughout. Also, the Potency result in test [9], in [10], in test [11], in [18], in [12] and in [13] was “inactive” in each case. Also, the Potency entry in test [14], in test [15] and in test [16] was “inactive” throughout. Further, the molecule was called inactive in test [5] and in [8].

Turning to `c1cc[nH]c1`, the Potency entry in [1], in test [2], in [3], in [4], in test [17] and in test [6] was “inactive” throughout. The Potency result in [7], in [9], in test [10], in [11], in test [12] and in test [13] was “inactive” each time. The Potency entry in test [14], in [15] and in test [16] was “inactive” each time. The outcome in [8] was inactive.

Take `NC(=O)c1ccccc1N`: the Potency entry in [1], in test [2], in test [3], in [4], in [17] and in test [6] was “inactive” throughout. The Potency entry in test [7], in test [10], in test [11], in test [18], in [12] and in test [13] was “inactive” in each case. Besides, the Potency result in test [14], in test [15] and in [16] was “inactive” in each case. Moreover, in test [5], the result was inactive.

Take `CCCCCCCCCCCCN(CCO)CCO`: the Potency in test [1] is 60.9 µM (active); in test [2], 60.9 µM (active); in test [4], 60.9 µM (active); in test [9], 60.9 µM (active); in [16] it was 48.4 µM (active). For the same molecule, the Potency result in test [3], in test [17], in [6], in test [7], in [18] and in [13] was “inactive” in each case. The Potency entry in test [14] and in [15] was “inactive” each time. For the same molecule, the molecule was classed as inactive in test [5].

Consider `CCCC(C)CCC(C)=O` (stereo not drawn), for which the Potency result in test [1], in test [2], in test [3], in [4], in [17] and in [6] was “inactive” each time. In addition, the Potency entry in test [7], in test [9], in test [10], in test [11], in test [18] and in test [12] was “inactive” in each case. For the same molecule, the Potency entry in test [13], in [15] and in [16] was “inactive” throughout.

`c1ccc(Sc2ccccc2)cc1`: the Potency result in [1], in test [2], in [3], in test [4], in test [6] and in test [9] was “inactive” each time. For the same molecule, the Potency entry in test [10], in test [11], in test [18], in test [12], in test [13] and in [16] was “inactive” throughout. The call in [5] and in [8] was inactive.
